PubChem BioAssay AID588814 (The Scripps Research Institute Molecular Screening Center, 2011)
The whole screen tested about 360,000 compounds, of which about 1,200 (0.33%) were called active. Only a selection was taken, and actives are over-represented in it overall. Values without a mark were called inactive.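 Rule for the calls: active = activation above the run's mean compound activation plus 3 SD (cut at about 16% in these data); inactive = the rest.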

Target: Muscarinic acetylcholine receptor M1 (Homo sapiens) (UniProt P11229)
Test: CHRM1 activation via calcium signal – Fluo-8 calcium fluorescence, CHO-K1 cells, HTS, primary screen (AID 588814);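 note: peak over basal fluorescence ratio within a 140 s kinetic read after compound addition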
Details: CHO-K1 hM1, Fluo-8 calcium fluorescence, agonist mode; at 3 µM; stronger effect = higher value; 0% DMSO, 100% acetylcholine EC100

Chain of Muscarinic acetylcholine receptor M1 (Homo sapiens) (P11229 whole entry, looked up): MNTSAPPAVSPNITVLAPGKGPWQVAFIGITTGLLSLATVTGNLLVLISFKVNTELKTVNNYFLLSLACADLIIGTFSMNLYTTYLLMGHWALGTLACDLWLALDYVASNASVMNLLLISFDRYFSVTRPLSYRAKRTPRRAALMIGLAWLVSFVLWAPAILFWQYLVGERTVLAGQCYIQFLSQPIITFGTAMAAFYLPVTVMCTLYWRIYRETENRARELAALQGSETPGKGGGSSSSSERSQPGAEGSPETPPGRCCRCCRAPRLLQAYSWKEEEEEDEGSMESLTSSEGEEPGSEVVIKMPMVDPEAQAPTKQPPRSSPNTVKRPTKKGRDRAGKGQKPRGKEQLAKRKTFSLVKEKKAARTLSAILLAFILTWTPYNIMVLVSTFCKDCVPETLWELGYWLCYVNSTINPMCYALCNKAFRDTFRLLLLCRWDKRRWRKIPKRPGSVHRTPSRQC

| SMILES | activation |
| --- | --- |
| Cc1onc(-c2ccccc2)c1C(=O)N1CCN(S(=O)(=O)c2ccccc2C(F)(F)F)CC1 | -3.88% |
| FC(F)Oc1ccccc1C1CC(c2ccc(Br)s2)Nc2ncnn21 (configuration not stated) | 0.72% |
| O=C(/C=C/c1ccc(F)cc1)NC(=S)NNC(=O)c1cccnc1 | 1.15% |
| CCOC(=O)C1(Cc2cccc(OC)c2)CCCN(S(=O)(=O)c2cccnc2)C1 (configuration not stated) | -1.49% |
| O=C(CSc1nnc2c(n1)[nH]c1ccccc12)NC1CCCCC1 | -3.41% |
| COc1ccc(OC)c(NC(=O)c2cc(-c3cc(F)ccc3OCC3CCCO3)n[nH]2)c1 (configuration not stated) | -6.22% |
| COc1ccc(C(=O)NC(=S)NNC(=O)c2c(-c3ccccc3)noc2C)cc1 | 44.6% (active) |
| O=C(COC(=O)c1ccc(Cl)nc1)NCc1ccc2c(c1)OCO2 | -4.12% |
| Cc1nc([N+](=O)[O-])c(NCCCO)n1Cc1ccccc1 | -5.22% |
| Cn1nc(C(F)(F)F)c2cc(NC(=O)OCC(C)(C)C)sc21 | -6.85% |
| Cc1ccc(C(C)C)c(OCc2nnc(SCC(=O)Nc3nccs3)n2C)c1 | -4.42% |
| COc1ccc(CNC(=O)CN(C(=O)c2csnn2)c2cnc3ccccc3c2)cc1 | -11.5% |
| COCCCNC(=O)c1cccc2c(-c3ccc(O)c(OC)c3)coc12 | 0.67% |
| COc1cc(OC)c(-n2cc(-c3ccc(Cl)cc3)[nH]c2=O)cc1Cl | 58% (active) |
| CC(NC(=O)Nc1ccccc1)c1ccccc1 (configuration not stated) | -4.05% |
| CC1=NCCN1S(=O)(=O)c1ccc(Br)c(C)c1 | -3.91% |
| Cc1ccc(-c2nn(-c3ccccc3)cc2C(=O)NC2CCC(O)CC2)cc1 (configuration not stated) | 0.01% |
| Cc1cc2nc3c(=O)n(Cc4ccccc4)c(=O)[nH]c3nc2cc1N | 24.8% (active) |
| CCN(CC)c1ccc2oc(=O)c(C)nc2c1 | 49% (active) |

| SMILES | activation |
| --- | --- |
| CCOc1ccc(Cn2nnc(C(=O)NCc3ccccc3)c2N)cc1 | 41% (active) |
| CC(Oc1ccc2ccccc2c1)C(=O)NNC(=S)NC(=O)c1ccco1 (configuration not stated) | 51.6% (active) |
| O=C(CNc1cccc(S(=O)(=O)N2CCCCC2)c1)Nc1ccccc1F | 2.04% |
| COC(=O)c1cc(C(=O)NC(C)C2CC3CCC2C3)cc([N+](=O)[O-])c1 (configuration not stated) | -7.37% |
| CC1CCN(C(=O)CSc2nnc(-c3ccco3)n2N)CC1 | -4.05% |
| CCCC1C(c2ccccc2)C(C#N)(C#N)C2(C#N)CC1(N)NC2=O (configuration not stated) | -0.06% |
| CC(C)c1ccc(NC(=O)Cn2ncc3ccccc32)cc1 | -2.42% |
| CC(C)CC(=O)NC(=S)NCc1ccccc1 | -7.45% |
| Cc1ccc(N2C(=O)C3C4C=CC(CC4)C3C2=O)cc1Cl (configuration not stated) | -1.43% |
| Cc1noc(C)c1C(=O)NCC1COc2ccccc2O1 (configuration not stated) | -2.12% |
| CN1c2ccc(C=O)c3c(C=O)ccc(c23)N(C)C1(C)C | -7.9% |
| O=C(NNC(=S)NCc1ccccc1)c1ccc(OC(F)F)cc1 | -4.38% |
| COCCNc1cc(-c2ccccc2)nc2cc(-c3cccc(F)c3)nn12 | -4.59% |
| CN(CCc1ccccc1)C(=O)c1cccc(NC(=O)Cc2cccc(NC(=O)C3CCCN(C(=O)CCc4ccccc4)C3)c2)c1 (configuration not stated) | -7.79% |
| Cc1c(C(=O)NCc2ccc(C#N)cc2)sc(=O)n1Cc1ccc(C(=O)N(C)C)cc1 | -5.38% |
| C=CCNC(=S)N1CCc2[nH]c3ccccc3c2C1 | 2.34% |
| c1ccc2c(c1)OCC(CNc1ncnc3nc[nH]c13)O2 (configuration not stated) | 134% (active) |
| O=c1[nH]c2ccccc2n1C1CCN(CCOc2ccccc2)CC1 | 75.4% (active) |
| CCc1ccc2oc(-c3ccc(N)cc3)nc2c1 | 6.55% |

| SMILES | activation |
| --- | --- |
| CCc1ccc(NC(=O)N2CCc3ccccc3C2)cc1 | -5.56% |
| O=C(c1ccccc1)c1cccn1CC(=O)N1CCN(c2ccc(F)cc2)CC1 | 0.36% |
| CCN(CC)C(=O)C1=C(C)N(Cc2ccc(OC)cc2)C(=O)C(CC(=O)NCc2ccco2)C1 (configuration not stated) | -7.01% |
| O=C(CC1SCCNC1=O)Nc1ccc(Cl)cc1 (configuration not stated) | -4.53% |
| NS(=O)(=O)c1ccc(NC(=O)COC(=O)c2ccco2)cc1 | -0.06% |
| CC(=O)Oc1ccc(Cn2c(C)c(C(=O)NCc3ccc(C#N)cc3)sc2=O)cc1 | 33% (active) |
| O=C(CCN1CCN(c2ccccc2)CC1)NNC(=S)Nc1ccccc1 | -3% |
| CCCCC(=O)NNC(=S)NC(=O)C(c1ccccc1)c1ccccc1 | 88.8% (active) |
| CC(C)COC(=O)c1ccc(NC(=O)C2C3C=CC(C3)C2C(=O)O)cc1 (configuration not stated) | -3% |
| CC(C)(C)NS(=O)(=O)NC(=O)C1=C(N2CCCC2)COC1=O | -5.28% |
| CC(=O)C[C@@H](O)CC(=O)[C@H]1OC(=O)CCCCCCc2ccccc21 | 10.4% |
| Cc1cc(C)c(/C=C2\C(=O)Nc3ccccc32)[nH]1 | 26.4% (active) |
| Cn1cc(C2OC(=O)c3ccccc32)c2ccccc21 (configuration not stated) | 0.52% |
| COc1cc(OC)c(N2CC(C(=O)Nc3cc(Cl)ccc3N3CCOCC3)CC2=O)cc1Cl (configuration not stated) | -5.02% |
| O=C(NC(c1ccc(-c2ccccc2)cc1)c1cnccn1)C1CCN(CCOc2ccc(Cl)cc2Cl)CC1 (configuration not stated) | -1.39% |
| N#C/C(=C/c1ccc(N2CCCCC2)o1)C(=O)NCCc1c[nH]c2ccccc12 | 28.4% (active) |
| COc1cc(NC(=O)CN2C(=O)NC(C)(c3ccc(OC(F)F)cc3)C2=O)cc(OC)c1OC (configuration not stated) | 5.37% |
| CCc1nc2ccc(C(=O)Nc3ccc(OC)c(OC)c3)cn2c1N(C)C(=O)c1cccc(OC)c1 | -2.95% |
| COc1ccc(CN2C(=O)C(CC(=O)NCCCCc3ccccc3)CC(C(=O)N3CCOCC3)=C2C)cc1 (configuration not stated) | 3.01% |
